Source: PubChem BioAssay
Sampled rows, rich in hits. Any-hit rate of the full collection: about 5.1%.
TMEM16A inh = TMEM16A chloride channel inhibitors, primary screen, cell-based, HTS; Anoctamin-1 (Mus musculus), Q8BHY3; HEK293 TMEM16A/YFP iodide influx fluorescence, ionomycin; normalized B-score (activity score, 25-100; higher = stronger inhibition) at 10 µM; 310,000 tested, 1.2% active;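 active means ratio plate-corrected score three or more library SD toward inhibition, starting fluorescence score within five deviations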;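 further: score derived from kinetic fluorescence span divided by baseline fluorescence per well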
ANO1 activ = TMEM16A chloride channel activators or potentiators, primary screen, cell-based, HTS; 340,000 tested, 0.3% active; B-score at 10 µM; Anoctamin-1 (Mus musculus), Q8BHY3; HEK293 TMEM16A/YFP-H148Q/I152L, iodide quench fluorescence; hits give low values;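 active means fluorescence-ratio B-score plate-corrected deviation score at least 3 library SD below zero, with starting fluorescence score within 5 deviations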;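 further: channel opened by trigger with iodide after compound preincubation; score built on the fluorescence ratio of max minus min over baseline; more negative score means more quench and so TMEM16A activation or potentiation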
CRFR2-BP ag = agonists of CRF-BP/CRF-R2 complex, primary screen, cell-based, HEK293, calcium dye fluorescence, uHTS; CRF-binding protein / CRF receptor 2 complex (human); calcium dye fluorescence (FLIPR); percent of saturating CRF peptide response; activation, % at 13.2 µM; 350,000 tested, 0.46% active; AID 588473, 2011;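 active means activation of at least 50%, plus an integration ratio under a set limit after plate pattern correction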
MPTP inh = mitochondrial permeability transition pore inhibitors, primary screen, biochemical, isolated mouse mitochondria, absorbance | 360,000 tested, 1.4% active | inhibition, % at 10 µM | Ca2+ swelling absorbance, 30 min | AID 602449, 2012;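 active means inhibition of 50% or more, scaled per plate between neutral and stimulator controls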
CRFR2-BP antag = antagonists of CRF-BP/CRF-R2 complex, primary screen, cell-based, HEK293, calcium dye fluorescence, uHTS. CRF-induced calcium fluorescence. inhibition, % at 11.8 µM. 350,000 tested, 0.59% active. AID 588475, 2011;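 active means inhibition of the ligand-induced calcium signal above about 50% at the single tested concentration, limit read from the data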
NR3A LBD binder = binders of NR3A ligand-binding domain, primary screen, biophysical, differential scanning fluorimetry, uHTS; Glutamate receptor ionotropic, NMDA 3A (GRIN3A) ligand-binding domain; NR3A LBD differential scanning fluorimetry, Tm shift; 0% = protein alone, 100% = glycine-bound protein; Tm shift relative to glycine control, % at 25 µM; 340,000 tested, 2.5% active;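 active means melting temperature shift of at least 10% of the positive control shift, at one fixed dose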
TMEM16A reconf = TMEM16A chloride channel inhibitors, confirmation, cell-based, re-confirmation. shares compounds with TMEM16A inh. 2,300 tested, 39% active. HEK293 TMEM16A/YFP-H148Q, iodide quench fluorescence; ionomycin added to raise cell calcium. inhibition, % at 10 µM;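 active means mean duplicate percent inhibition, scaled so buffer wells are 0 and the reference blocker 100, over three buffer SD above buffer mean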
HEK293 Ca mobil = calcium mobilization in TMEM16A/YFP HEK293 cells, confirmation, counter-screen for TMEM16A inhibitor project | shares compounds with TMEM16A inh | Fluo4 calcium mobilization | calcium response (% of ionomycin), % at 10 µM | 2,300 tested, 2% active;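 active means duplicate-averaged calcium signal over 20% of the ionomycin maximum, relative to buffer baseline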;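 further: each well's signal is peak minus trough fluorescence divided by its pre-addition baseline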
YFP-HEK293 quench = iodide YFP quench changes in parental YFP-HEK293, counter-screen for TMEM16A inhibitor project, cell-based | 2,300 tested, under 10 active | ionomycin | YFP ratio F(max-min)/F0 at 10 µM | shares compounds with TMEM16A inh;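 active means yellow fluorescent protein signal ratio exceeding the buffer control mean by over 5 SD of those controls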;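 further: ratio is mean of duplicate wells from kinetic YFP trace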
ClC-1 inh = ClC-1 chloride channel inhibition, selectivity assay for TMEM16A inhibitor project, cell-based, voltage-dependent ClC-1; shares compounds with TMEM16A inh; AID 652236, 2013; CHO ClC-1-YFP, iodide influx fluorescence quench; iodide control reads 0, buffer control 100; ratio percent, % at 10 µM; 2,300 tested, under 10 active;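 active means duplicate-mean ratio percent above the mean of iodide-only control wells, which defines zero, plus 5 of their SD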;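 further: higher percent means stronger block of ClC-1 iodide influx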
Target sequence (P35524 whole entry, looked up): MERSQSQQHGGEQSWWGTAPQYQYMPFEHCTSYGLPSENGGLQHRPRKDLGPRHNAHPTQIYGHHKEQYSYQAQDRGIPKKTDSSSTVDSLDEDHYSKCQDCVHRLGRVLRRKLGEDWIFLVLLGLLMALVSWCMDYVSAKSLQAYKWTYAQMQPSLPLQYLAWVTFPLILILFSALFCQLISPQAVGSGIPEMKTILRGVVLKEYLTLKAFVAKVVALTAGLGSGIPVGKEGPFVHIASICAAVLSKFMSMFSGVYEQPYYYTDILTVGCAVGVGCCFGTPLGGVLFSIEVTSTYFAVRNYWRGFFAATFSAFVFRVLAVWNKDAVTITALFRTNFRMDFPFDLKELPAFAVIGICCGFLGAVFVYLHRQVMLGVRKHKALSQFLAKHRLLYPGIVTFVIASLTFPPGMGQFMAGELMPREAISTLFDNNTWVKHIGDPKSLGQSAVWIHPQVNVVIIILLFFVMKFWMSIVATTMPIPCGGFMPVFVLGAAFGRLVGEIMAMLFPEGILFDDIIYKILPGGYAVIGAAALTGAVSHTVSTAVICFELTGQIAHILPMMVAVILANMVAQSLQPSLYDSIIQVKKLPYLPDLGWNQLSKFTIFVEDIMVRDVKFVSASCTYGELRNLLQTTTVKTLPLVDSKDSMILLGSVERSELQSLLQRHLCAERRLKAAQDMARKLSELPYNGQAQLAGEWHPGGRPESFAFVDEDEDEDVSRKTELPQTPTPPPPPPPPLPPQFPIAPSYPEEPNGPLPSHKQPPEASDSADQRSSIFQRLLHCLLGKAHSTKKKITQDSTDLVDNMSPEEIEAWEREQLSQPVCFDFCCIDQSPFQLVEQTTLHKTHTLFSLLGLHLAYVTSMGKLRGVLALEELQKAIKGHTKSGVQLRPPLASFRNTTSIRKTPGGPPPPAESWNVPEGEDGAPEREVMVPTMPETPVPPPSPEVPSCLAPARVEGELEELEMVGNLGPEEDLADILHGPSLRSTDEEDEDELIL
Rh123 counter = fluorescence retest of MPTP screen hits in isolated mitochondria, single concentration; membrane potential, Rhodamine 123 fluorescence; 5,000 tested, 78% active; shares compounds with MPTP inh; inhibition, % at 10 µM; in the data active means inhibition above about 22%
Large screens that a line does not name were inactive (follow-up assays come after a bar, where shown).

CCN(CC)S(=O)(=O)c1ccc(NN=C(C#N)C#N)cc1	TMEM16A inh 100, MPTP inh 103, NR3A LBD binder 13 | Rh123 counter 80
COc1cccc(-n2c(O)c(C=NCCN3CCNCC3)c(=O)[nH]c2=S)c1	none
CC12CCC(=O)C=C1CCC1C2CCC2(C)C1CCC2(O)CC#N (stereo unspecified)	none (no result: TMEM16A inh)
O=c1[nH]c(=S)n(CCC2=CCCCC2)c(O)c1C=NC1CCN(Cc2ccccc2)CC1	TMEM16A inh 100 | TMEM16A reconf inactive | HEK293 Ca mobil inactive | YFP-HEK293 quench inactive | ClC-1 inh inactive
COc1cc2c(cc1OC)[C@@H]1C(=O)c3ccc4c(c3O[C@@H]1CO2)C[C@H](C(C)C)O4	MPTP inh 96 | Rh123 counter 83
CCOC(=O)c1sc(/N=C/c2c(O)n(-c3ccccc3)c(=O)[nH]c2=O)c(C#N)c1C	none
CCOc1ccc(NC2=NCCCS2)cc1	none
COc1nc2ccccc2c(=O)n1-c1ccc(C)cc1	none
CCC1(CC)C(=O)NC(=O)N(c2ccccc2)C1=O	none (no result: TMEM16A inh)
CCN1C(=O)c2ccccc2Sc2ccc(C(=O)N3CCC4(CC3)OCCO4)cc21	none
CC(C)OC(=O)c1c(N)n(CC2CCCO2)c2nc3ccccc3nc12 (stereo unspecified)	none
CCCCC1(CCCC)C(=O)NC(=Nc2cccc(C)c2)NC1=O	CRFR2-BP ag 89, MPTP inh 92, CRFR2-BP antag 55 | Rh123 counter 93
COC(=O)C1=C(c2ccc3ccccc3c2)C[C@@H]2CC[C@H]1N2C(=O)N1CCC(C)CC1	none (no result: TMEM16A inh)
CC(C)Oc1ccc(CCN)cc1Cl	none
O=C(c1ccc(C(F)(F)F)cc1)C1CCCN(Cc2ccc(CO)o2)C1 (stereo unspecified)	none
CCN1C(=O)/C(=C/c2ccc(N(CC)CC)cc2OC)C(=O)NC1=S	MPTP inh 66, NR3A LBD binder 14 | Rh123 counter inactive
COc1ccc(N2C(=O)NC(=O)/C(=C\c3ccc([N+](=O)[O-])s3)C2=O)cc1	ANO1 activ -6.4, MPTP inh 56 | Rh123 counter inactive
COc1cc(OC)c(OC)cc1/C=C1\C(=O)NC(=O)N(Cc2ccccc2)C1=O	none
Nc1c(C(=O)OC2CCCCC2)c2nc3ccccc3nc2n1CC1CCCO1 (stereo unspecified)	TMEM16A inh 100 | TMEM16A reconf inactive | HEK293 Ca mobil inactive | YFP-HEK293 quench inactive | ClC-1 inh inactive
Cc1[nH]c2ccc(OC(F)(F)F)cc2c1CCNCc1cccc([N+](=O)[O-])c1	TMEM16A inh 25 | TMEM16A reconf inactive | HEK293 Ca mobil inactive | YFP-HEK293 quench inactive | ClC-1 inh inactive
CNC(=O)Oc1cccc2c1OC(C)(C)O2	none (no result: TMEM16A inh)
CCCC(C)CC1(CCO)C(=O)NC(=S)NC1=O (stereo unspecified)	none (no result: TMEM16A inh)
CC(=O)c1cn(Cc2ccccc2C#N)c2ccccc12	TMEM16A inh 25, MPTP inh 77.3 | TMEM16A reconf inactive | HEK293 Ca mobil inactive | YFP-HEK293 quench inactive | ClC-1 inh inactive | Rh123 counter 89.7
CN(CCc1ccccc1)Cc1c[nH]c2ccccc12	none
O=C(Nc1ccc(Cl)cc1)Nc1nccs1	MPTP inh 86, NR3A LBD binder 28 | Rh123 counter 89
N=C1c2ccccc2CN1NC(=O)c1ccco1	none (no result: TMEM16A inh)
Cc1cc(C)n(-c2ccc(NN=C(C#N)C#N)cc2)n1	CRFR2-BP ag 53, MPTP inh 84 | Rh123 counter 90
Cc1ccc(N(C)C(=O)Oc2ccc(C(=O)c3ccc(Cl)cc3)cc2)cc1	TMEM16A inh 25 | TMEM16A reconf inactive | HEK293 Ca mobil inactive | YFP-HEK293 quench inactive | ClC-1 inh inactive
COc1cc(OC)c(OC)cc1/C=C1/C(=O)NC(=O)N(Cc2ccccc2)C1=O	MPTP inh 60 | Rh123 counter 37
O=P(O)(Oc1ccccc1)c1ccccc1	none (no result: TMEM16A inh)
O=c1c2ccccc2nc(-c2cccs2)n1-c1ccccc1	none
CCOc1ccc(-n2c(O)c(C=Nc3ccc(NC(C)=O)cc3)c(=O)[nH]c2=O)cc1	none
